Results reported in PMC13494018.

B1: d6r1_design_ppi_243_dldesign_0_cycle1_af2pred (protein)
chain: AEAVARAARDARAQIELAEALLKQGLAAAKTDPAQALLAYNAALAAARSAVRIAARAPEVLEEARAALAAVEAAKAKVQAQAA
B2: d6r1_design_ppi_229_dldesign_0_cycle0_af2pred (protein)
chain: EEARELARRTAEEAEELIKKALPEEDRELAELAGDLVRAGAEAATTNPAQGRAAFRTAAGILRSAGAEEAAEEVERRMEEMLRRIA
B3: d6r1_design_ppi_2_dldesign_0_cycle1_af2pred (protein)
chain: AEAKKKAIEDAEGAAEAAKKFLDLFKEAFPEAKETIAALQAKVEAAKKAAEKARKEGADVATAQAVLDQARAVQVDIINALNEATRS
B4: d6r1_design_ppi_203_dldesign_0_cycle1_af2pred (protein)
chain: AQEQVVKEAQQLLLAASQAISKALVRAAQGTLQQADIEAAQKLIEAAAKAAEKAPPEAKARLNKGVEGLKELLEGALQTAKLAK
B5: d6r1_design_ppi_13_dldesign_0_cycle1_af2pred (protein)
chain: AAEAKAAEKAARAELAKLRAVAAANPVHGGEILLAVARAAAEVNRLIAKGLAGTPEEAKAAAEAAKAAVAKARAEAAALA
B6: d6r1_design_ppi_2_dldesign_0_cycle0_af2pred (protein)
chain: EEERRRAIEAAEGAVEAARKNLELFREAHPEATEEIARLEARVEEARREAERAREEGASVEEARRVLERARAVQAEITRALHRANLA
B7: d6r1_design_ppi_51_dldesign_0_cycle0_af2pred (protein)
chain: ALAEAQKQLAQARALVLGAEAAVEHAERSSPEEGRRALAAARDLIAQAKEKAKAAAKHPETKAEAEKLLKEAEKLEARAAAVEAAL
B8: d6r1_design_ppi_232_dldesign_0_cycle0_af2pred (protein)
chain: AEEFAEEAKKELEEIEKMIKEGEARADGEQIAVEAIEKAGEALKKAKEFKKKDPKVGEEAAKEFLKAINEATKAANAKAAAA
B9: d6r1_design_ppi_239_dldesign_0_cycle1_af2pred (protein)
chain: DKAVLEEAEKVFKEALAVAEEIVAEGAKNPAYAAFAKAFAKQLKAQLAEAKKLTPEEALKAAKKLLDAAKQALKLVSE
B10: d6r1_design_ppi_197_dldesign_0_cycle0_af2pred (protein)
chain: AAELAALEAEFRDQLEVARQAARFSPASAAAFLAGVAASLRRRLPPALGAAFAARADAAAAAARLLGEDPAAGEALFAAVLA
B11: d6r1_design_ppi_82_dldesign_0_cycle1_af2pred (protein)
chain: AAATQQQLTQAVRDALLARVAAVAADPSQAELLRRVTRSAVLMMGALEGLEGARAFAERAIAAAAAVGPEAAAAVREGAREGLEEYAA
B12: d6r1_design_ppi_222_dldesign_0_cycle1_af2pred (protein)
chain: SAEAAALKEEAEKLGKEALAAAEELKKVDPEKGERLKSQIKGLELQAISSYDLAAVNPAALATAKKAREQLEKLGREAKEAV
B13: d6r1_design_ppi_138_dldesign_0_cycle1_af2pred (protein)
chain: GKKKEEAEKLIKEAKEVKEKAEEAAKLAKELGNEEAAKAAQKAIEEAEKAIEAAKEGKLEEARLHLAKAKGYLLRAQGLIANKLAAA
B14: d6r1_design_ppi_30_dldesign_0_cycle0_af2pred (protein)
chain: EKEEIIKKAKELKEQAEKVLAEDVSPLAKKVAEQAIKHAEKAIEAAKAGDLEEAKAHLSSAEAFVLGLTR
B15: d6r1_design_ppi_62_dldesign_0_cycle0_af2pred (protein)
chain: VEEARALAESAEQAAEAGSYLLAALNLERAVRLAEELARRGEGLEEVRRIAERVAEVAKRVAESPEVRERAEEILRRAKRIIEEI
B16: d6r1_design_ppi_198_dldesign_0_cycle1_af2pred (protein)
chain: GEAEKVEKAKEKAAEKINEALALASKGAIEGDVEKVKEAKEILKEAVKEAKAVSPEAAKYAEELAKKAEEIIEAMEKSAKAAA
B17: d6r1_design_ppi_251_dldesign_0_cycle0_af2pred (protein)
chain: DAARALLLRTAENAAQMLRLLGVDEATAEAVLARLTAAAAAGPAAFAAAARAAAAELEAQPSLNARTAGAALRTAAATAEAEIAAL
B18: d6r1_design_ppi_3_dldesign_0_cycle0_af2pred (protein)
chain: EEELARAAEAARRQAEVAEALAEQAAAADPANQPLADEARRLAERARELAERGATVEEIREALLEVSRAAARAAAALNAAVAA
B19: d6r1_design_ppi_11_dldesign_0_cycle1_af2pred (protein)
chain: EMEKAQKELLEAANKAMTTLFKAAAAASAKGDNATAGQLVEAAGEVSKLAKEAVKKSPEAMKEAAKKLKEAAAAGAKLGAA

target: CD276, Q5ZPR3
Sequence (Q5ZPR3 whole entry): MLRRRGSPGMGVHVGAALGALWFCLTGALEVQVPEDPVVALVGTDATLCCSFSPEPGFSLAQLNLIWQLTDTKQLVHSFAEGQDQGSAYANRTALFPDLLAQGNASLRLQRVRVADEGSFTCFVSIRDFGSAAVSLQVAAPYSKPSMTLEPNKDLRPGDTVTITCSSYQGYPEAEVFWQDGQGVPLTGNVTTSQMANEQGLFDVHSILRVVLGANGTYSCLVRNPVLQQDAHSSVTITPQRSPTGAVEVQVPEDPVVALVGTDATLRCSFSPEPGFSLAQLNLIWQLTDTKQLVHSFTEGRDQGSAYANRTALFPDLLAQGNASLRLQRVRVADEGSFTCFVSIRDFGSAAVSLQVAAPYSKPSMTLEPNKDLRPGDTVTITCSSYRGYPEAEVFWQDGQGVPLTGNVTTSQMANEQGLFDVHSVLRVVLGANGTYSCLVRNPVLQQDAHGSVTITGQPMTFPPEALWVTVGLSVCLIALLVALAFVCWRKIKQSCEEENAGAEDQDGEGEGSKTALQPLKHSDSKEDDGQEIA

Binding in a display sort, inactive:
B1 not found, B2 not found, B3 not found, B4 not found, B5 not found, B6 not found, B7 not found, B8 not found, B9 not found, B10 not found, B11 not found, B12 not found, B13 not found, B14 not found, B15 not found, B16 not found, B17 not found, B18 not found, B19 not found
